{"source": "PubChem BioAssay (NCATS)", "note": "Results filed as inconclusive are left out. A call without a number means that no potency is given here. The source made the active and inactive calls. Calls follow the shape of the dose curve; as a rule, active = well fitted inhibition curve with a large enough effect; inconclusive = small, poorly fitted or top-dose-only effect; inactive = flat fitted curve, though single readings scatter. Where a SMILES comes first, the peptide text is derived from it."}
{"target": "Calcium and integrin-binding protein 1 (Homo sapiens) (UniProt Q99828)", "sequence (Q99828 whole entry, looked up)": "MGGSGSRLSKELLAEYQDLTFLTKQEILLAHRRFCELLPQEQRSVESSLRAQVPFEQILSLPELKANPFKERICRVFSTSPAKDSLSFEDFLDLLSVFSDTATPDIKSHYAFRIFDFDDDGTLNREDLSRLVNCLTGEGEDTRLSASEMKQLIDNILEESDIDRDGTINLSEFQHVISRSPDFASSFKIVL", "test": "Primary qHTS for Identification of Calcium Integrin Binding Protein 1 (CIB1) Competitor (AID 1508620);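 also: GST tagged CIB1 binding a fluorescein labelled alphaIIb integrin peptide tracer; top concentration of the series differs between compounds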", "details": "CIB1-GST / FITC-alphaIIb peptide fluorescence polarization; series mostly up to 57.7 µM", "procedure,_shortened": "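Fluorescence polarization competition: CIB1-GST (1 uM final) preincubated with compound 15 min at room temperature, then FITC-labeled alphaIIb peptide (100 nM final) added for another 15 min. Polarization read at Ex 480/Em 540.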"}
{"smiles": "COc1ccc2c(c1)O[C@H](O[C@@H]1O[C@H](CO)[C@@H](O)[C@H](O)[C@H]1O)C(=O)N2", "Potency": "inactive"}
{"smiles": "NC(=O)[C@H]1CCCCc2c1[nH]c1ccc(Cl)cc21", "Potency": "inactive"}
{"smiles": "O=C(c1ccc(F)cc1)C1CCN(CCn2c(=O)nc3n(c2=O)CCCC3)CC1", "Potency": "inactive"}
{"smiles": "CCn1cc(C2=NOC(C(=O)Nc3c(C)n(C)n(-c4ccccc4)c3=O)C2)c(C)n1", "note": "(stereo not given)", "Potency": "inactive"}
{"smiles": "CCC(CC)n1ccc2c(C(=O)NCc3c(C)cc(C)[nH]c3=O)cc(C#N)cc21", "Potency": "inactive"}
{"smiles": "CC(C)c1cc2c(c(O)c1O[C@@H]1O[C@H](CO)[C@@H](O)[C@H](O)[C@H]1O)CC1(O)CCC(O)C(C)(C)C1CC2", "note": "(stereo not given in full)", "Potency": "inactive"}
{"smiles": "CC(=O)c1cnc2ccc(-c3cc(Cl)c(O)c(Cl)c3)nc2c1NC1CCC(CN(C)C)CC1", "note": "(stereo not given)", "Potency": "inactive"}
{"smiles": "CC(/C=C/C1(O)C(C)(C)CC(O)CC1(C)O)OC1OC(CO)C(O)C(O)C1O", "note": "(stereo not given)", "Potency": "inactive"}
{"smiles": "C=Cc1cc(O)cc2nc(-c3ccc(O)c(F)c3)oc12", "Potency": "inactive"}
{"smiles": "C[C@@H](O)[C@H](N)C(=O)N1CCC[C@H]1C(=O)N1CCC[C@H]1C(=O)N[C@H](C(N)=O)[C@@H](C)O", "note": "(H-TPPT-NH2)", "Potency": "inactive"}
{"smiles": "CNC(=O)Nc1ccc(OC)c(NC(=O)NC(=O)c2cc(F)c(F)cc2Cl)c1", "Potency": "inactive"}
{"smiles": "C[C@@H]1CC[C@]2(C)C(C[C@@H](O)[C@H](O)[C@]23CO3)[C@@]1(C)CCc1ccoc1", "note": "(stereo not given in full)", "Potency": "inactive"}
{"smiles": "C=CC1C(O[C@@H]2O[C@H](CO)[C@@H](O)[C@H](O)[C@H]2O)OC=C(C(=O)OC)C1CC(=O)O", "note": "(stereo not given in full)", "Potency": "inactive"}
{"smiles": "O=C(c1ccc(NS(=O)(=O)c2cccc3cccnc23)cc1)N1CCN(CC2CC2)CC1", "Potency": "inactive"}
{"smiles": "C=C1CC2(C(=O)O)CC1CCC2C1(C)CCCC2(C)C(=O)OC(O)C21", "note": "(stereo not given)", "Potency": "inactive"}
{"smiles": "C[C@]12C=CC(=O)C=C1CC[C@@H]1[C@@H]2[C@@H](O)C[C@@]2(C)[C@H]1CC[C@]2(O)C(=O)COC(=O)CCC(=O)O", "Potency": "inactive"}
{"smiles": "C/C=C(\\C)C(=O)O[C@@H]1CC2[C@@H](CC=C3C[C@@H](O[C@H]4C[C@H](OC)[C@H](O[C@H]5C[C@H](OC)[C@H](O[C@H]6C[C@H](OC)[C@H](O[C@H]7C[C@@H](OC)[C@H](O[C@@H]8O[C@H](CO)[C@@H](O)[C@H](O)[C@H]8O)[C@@H](C)O7)[C@@H](C)O6)[C@@H](C)O5)[C@@H](C)O4)CC[C@@]32C)[C@@]2(O)CC[C@H](C(C)=O)[C@@]12C", "note": "(stereo not given in full)", "activity change, negative = inhibition": "0.036% [at 12.4 µM] (inactive)"}
{"smiles": "COC1CC(=O)C23C(=O)NC(CC(C)C)C2C(C)C(C)=CC3/C=C(\\C)CCC1O", "note": "(stereo not given)", "Potency": "inactive"}
{"smiles": "C[C@]12CCC(=O)C=C1[C@@H](O)C[C@@H]1[C@@H]2[C@@H](O)C[C@@]2(C)[C@H]1CC[C@]2(O)C(=O)CO", "Potency": "inactive"}
{"smiles": "CCOC(=O)c1c(C)nn(-c2cccc([N+](=O)[O-])c2)c1C", "Potency": "inactive"}
{"smiles": "O=C(OCc1cccc(O)c1O[C@@H]1O[C@H](CO)[C@@H](O)[C@H](O)[C@H]1O)C1(O)C(=O)C2C=CC1C1C=CC(=O)C(O)(C(=O)OCc3cccc(O)c3O[C@@H]3O[C@H](CO)[C@@H](O)[C@H](O)[C@H]3O)C21", "note": "(stereo not given in full)", "Potency": "inactive"}
{"smiles": "CC(=C/C(=O)O)/C=C/[C@]1(O)[C@@]2(C)CO[C@]1(C)C[C@H](O[C@@H]1O[C@H](CO)[C@@H](O)[C@H](O)[C@H]1O)C2", "Potency": "inactive"}
{"smiles": "CC1NC(=O)C(Cc2c[nH]c3ccccc23)NC1=O", "note": "(stereo not given)", "Potency": "inactive"}
{"smiles": "COc1cc([C@H]2OC[C@]3(OC(C)=O)[C@@H](c4ccc(O[C@@H]5O[C@H](CO)[C@@H](O)[C@H](O)[C@H]5O)c(OC)c4)OC[C@H]23)ccc1O", "Potency": "inactive"}
{"smiles": "C[C@@H]1O[C@@H](O[C@H]2[C@H](O)[C@@H](O)[C@H](OC[C@H]3O[C@@H](OC(=O)[C@]45CCC(C)(C)C[C@H]4C4=CCC6[C@@]7(C)C[C@H](O)[C@H](O[C@@H]8O[C@H](CO)[C@@H](O)[C@H](O)[C@H]8O)[C@@](C)(C(=O)O)C7CC[C@@]6(C)[C@]4(C)CC5)[C@H](O[C@@H]4O[C@H](CO)[C@@H](O)[C@H](O)[C@H]4O)[C@@H](O)[C@@H]3O)O[C@@H]2CO)[C@H](O)[C@H](O)[C@H]1O", "note": "(stereo not given in full)", "activity change, negative = inhibition": "0.065% [at 12.4 µM] (inactive)"}
{"smiles": "Cc1nnc(C(C)C)n1C1CC2CCC(C1)N2CCC(NC(=O)C1CCC(F)(F)CC1)c1ccccc1", "note": "(stereo not given)", "Potency": "inactive"}
{"smiles": "O=C(/C=C/c1ccc(O)cc1)OCC1=C[C@@H](O)[C@@H]2C=CO[C@@H](O[C@@H]3O[C@H](CO)[C@@H](O)[C@H](O)[C@H]3O)[C@H]12", "Potency": "inactive"}
{"smiles": "C/C=C(\\C)C(=O)OC[C@H]1O[C@H](O[C@H]2O[C@H](CO)[C@@H](OC(=O)/C(C)=C/C)[C@H](O)[C@H]2O[C@@H]2O[C@H](CO)[C@@H](O)[C@H](O)[C@H]2O)[C@H](O[C@@H]2O[C@H](CO)[C@@H](O)[C@H](O)[C@H]2O)[C@@H](O)[C@@H]1O", "Potency": "inactive"}
{"smiles": "CC(=O)O[C@H]1[C@H](C)[C@@H](O)[C@H]2[C@@H]1C=C(C(=O)O)[C@H]1C[C@@H]3[C@H]([C@H]21)[C@H]1C(=O)O[C@@H]2CC[C@@]3(C)O[C@]1(O)[C@@H]2C", "Potency": "inactive"}
{"smiles": "O=C(c1ccc(C#Cc2cccc(F)c2)cn1)N1CC2CC2C1", "note": "(stereo not given)", "Potency": "inactive"}
{"smiles": "COC(=O)C1=COC(OC2OC(CO)C(O)C(O)C2O)C2C1CC(OC(=O)C(O)CC(=O)O)C2C", "note": "(stereo not given)", "Potency": "inactive"}
{"smiles": "C=C1[C@@H]2CC[C@@]3(C)[C@H](c4ccoc4)OC(=O)C[C@]13O[C@H]1CC(=O)C(C)(C)[C@H](CC(=O)OC)[C@]12C", "Potency": "inactive"}
{"smiles": "COCCN(C)Cc1ccc2nc3sc(C(=O)N(C)C4CCCCC4)cn3c2c1", "Potency": "inactive"}
{"smiles": "CCC1CC2C(C)=CC3CCCCC3C2(C)C2(OC(=O)C(C)(O)OC2=O)O1", "note": "(stereo not given)", "Potency": "inactive"}
{"smiles": "C=CC(C)(O)CC/C=C(/C)C(=O)OC1C(OC2OCC(OC3OC(CO)C(O)C(O)C3O)C(OC3OCC(O)C(OC4OC(C)C(O)C(O)C4O)C3O)C2O)COC(OC(=O)C23CCC(C)(C)CC2C2=CCC4C5(C)CCC(OC6OC(CO)C(OC7OC(CO)C(O)C(OC8OCC(O)C(O)C8O)C7O)C(O)C6O)C(C)(C)C5CCC4(C)C2(C)CC3O)C1O", "note": "(stereo not given)", "activity change, negative = inhibition": "-3% [at 12.4 µM] (inactive)"}
{"smiles": "CC(C)C1=CC2=CCC3[C@](C)(CCC[C@@]3(C)C(=O)O)C2CC1O", "note": "(stereo not given in full)", "Potency": "inactive"}
{"smiles": "COc1cc2c(cc1OC)CN(C(=O)[C@@H](NCc1ccncc1)C(C)(C)C)CC2", "Potency": "inactive"}
{"smiles": "C[C@@H]1O[C@@H](OC[C@H]2O[C@@H](OCC3CCC4CC3C4(C)C)[C@H](O)[C@@H](O)[C@@H]2O)[C@H](O)[C@H](O)[C@H]1O", "note": "(stereo not given in full)", "Potency": "inactive"}
{"smiles": "COc1cc(/C=C/C(=O)OC2CC(C)=C(C(=O)O)/C2=C/CO[C@@H]2O[C@H](CO)[C@@H](O)[C@H](O)[C@H]2O)ccc1O", "note": "(stereo not given in full)", "Potency": "inactive"}
{"smiles": "CC(=O)NCCCCn1c2c(c3ccccc31)C(=O)NCC2", "Potency": "inactive"}
